PREPL inhibitor: inhibits the human prolyl oligopeptidase-like enzyme. Q4J6C6. inhibition, % at 5.96 µM. recombinant PREPL, fluorescence polarization activity-based probe. AID 2751. 0.68% of 320,000 active; in the data active = inhibition above about 43%;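 also: 0% = enzyme with DMSO and 100% = wells lacking enzyme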
Target sequence (Q4J6C6 whole entry, looked up): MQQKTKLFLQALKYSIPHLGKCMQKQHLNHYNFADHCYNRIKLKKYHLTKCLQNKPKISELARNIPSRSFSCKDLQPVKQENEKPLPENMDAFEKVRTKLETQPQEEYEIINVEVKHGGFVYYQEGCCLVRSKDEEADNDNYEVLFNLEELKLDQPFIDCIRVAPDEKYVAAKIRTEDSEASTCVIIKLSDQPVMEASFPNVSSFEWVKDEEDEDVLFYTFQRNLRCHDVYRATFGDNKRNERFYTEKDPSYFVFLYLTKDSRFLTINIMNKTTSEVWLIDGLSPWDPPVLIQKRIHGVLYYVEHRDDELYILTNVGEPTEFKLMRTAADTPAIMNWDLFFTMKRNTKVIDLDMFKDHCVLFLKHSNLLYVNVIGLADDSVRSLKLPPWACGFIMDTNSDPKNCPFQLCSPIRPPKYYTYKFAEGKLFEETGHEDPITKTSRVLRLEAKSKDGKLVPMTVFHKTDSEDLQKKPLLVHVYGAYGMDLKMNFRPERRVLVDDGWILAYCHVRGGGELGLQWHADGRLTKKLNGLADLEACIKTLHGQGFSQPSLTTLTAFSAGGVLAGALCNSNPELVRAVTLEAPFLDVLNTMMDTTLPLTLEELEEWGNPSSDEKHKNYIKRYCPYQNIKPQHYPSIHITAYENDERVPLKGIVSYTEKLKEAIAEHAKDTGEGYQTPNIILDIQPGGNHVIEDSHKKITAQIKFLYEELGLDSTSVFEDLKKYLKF
AI-2 QS mod: modulates the Vibrio harveyi AI-2 quorum sensing system; Vibrio harveyi JMH597 AI-2 luminescence/OD600 ratio, 9 h; active compounds read low; strain lacks LuxN and CqsS sensors; 0 = neutral-control median; activity change, % at 7.5 µM; 0.4% of 300,000 active; in the data active = activity change below about -75%, passing the limit was not always enough;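 also: luminescence divided by OD600 gain over 9 h not by final OD600 alone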
CHT inh: inhibitors of human choline transporter CHT | AID 488975 | B-score at 10 µM | 0.86% of 310,000 active | Q9GZV3 | CHT-expressing cells, membrane potential dye, choline response; active compounds read low;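 active = B-score over 3 SD under the library average, and starting fluorescence ratio not unusually high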;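 also: choline stimulus applied at its EC90 after an EC20 pre-addition; B-score computed on integrated fluorescence ratio after choline addition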
ALR H2O2 inh: blocks human ALR sulfhydryl oxidase activity | P55789 | purified ALR, DTT oxidation, H2O2 HRP-luminol luminescence | inhibition, % (concentration not given with the values) | 3.8% of 290,000 active;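 active = mean replicate inhibition above about 79%, with every replicate also reaching it, limit read from the data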
CHT PAM: human CHT allosteric activation; B-score at 10 µM; 0.49% of 310,000 active; Q9GZV3; CHT-expressing cells, membrane potential dye, choline EC20; active compounds read high; LV-AA mutant CHT in HEK293 cells;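 active = initial fluorescence not abnormally high and integrated response B-score, plate-corrected, over 3 SD above library mean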
CHT act confirm: human CHT activation, confirmatory screen | 91% of 2,500 active | shares compounds with CHT PAM | CHT-expressing cells, membrane potential dye fluorescence (FDSS); % of choline EC20–EC90 response window; HEK293 expressing CHT LV-AA mutant; choline added at its EC20 | activation, % at 10 µM | AID 504833;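 active = primary screen active, with duplicate mean activation above negative control mean plus 3 SD, cut at about 11% in these data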
HEK293 MP dye: activity in parental HEK293 cells lacking CHT; shares compounds with CHT PAM; membrane potential dye fluorescence (FDSS); measured after EC20 choline addition; ratio readout change at 10 µM, hits read low; 62% of 2,500 active; AID 623908;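 active = duplicate-averaged ratio beyond 3 SD from buffer wells, up or down, though filed actives are nearly all decreases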
An asterisk follows results filed as active. Shown are actives, neighbours in structure and some others; about 5% of the full set was active somewhere.

For COC12NC(=O)N(C)C1(OC)C(=O)N(C)C(=O)N2C (stereo unspecified) the results were PREPL inhibitor -4, AI-2 QS mod 20, CHT inh inactive, ALR H2O2 inh -5 and CHT PAM inactive.
Screening Cc1ccc(S(=O)(=O)Nc2ccc(C(=O)NCCCN3CCOCC3)cc2)cc1[N+](=O)[O-] returned PREPL inhibitor -1, CHT inh inactive, ALR H2O2 inh 1, CHT PAM inactive, CHT act confirm 16* and HEK293 MP dye inactive.
`COC(=O)c1sccc1NC(=O)C1CC1` gave PREPL inhibitor 11, AI-2 QS mod 14, CHT inh inactive, ALR H2O2 inh 4 and CHT PAM inactive.
Screening CCCCOC(=O)Nc1ccc(S(=O)(=O)Nc2onc(C)c2C)cc1 returned PREPL inhibitor 13, AI-2 QS mod 17, CHT inh inactive, ALR H2O2 inh 6 and CHT PAM inactive.
Screening CN(c1ccc(OCc2nnc(-c3ccccc3)o2)cc1)S(=O)(=O)c1ccccc1 returned PREPL inhibitor 6, AI-2 QS mod 15, CHT inh inactive, ALR H2O2 inh -15, CHT PAM inactive, CHT act confirm 27* and HEK293 MP dye inactive.
Screening CC(C)NC(=O)COc1coc(CN2CCN(Cc3ccccc3)CC2)cc1=O returned PREPL inhibitor 15, AI-2 QS mod 9, CHT inh inactive, ALR H2O2 inh 1 and CHT PAM inactive.
CCCNC(=O)COc1coc(CN2CCN(c3cccc(Cl)c3)CC2)cc1=O was read as PREPL inhibitor 21, AI-2 QS mod 33, CHT inh inactive, ALR H2O2 inh -9 and CHT PAM inactive.
For Nc1ccc2nc(-c3ccccn3)[nH]c2c1 the results were PREPL inhibitor 32, AI-2 QS mod 46, CHT inh inactive and CHT PAM inactive.
CCc1nc2ccc(Cc3ccc4nc(CC)[nH]c4c3)cc2[nH]1 was read as PREPL inhibitor 9, AI-2 QS mod 18, CHT inh inactive, ALR H2O2 inh -5, CHT PAM 7.1*, CHT act confirm 49* and HEK293 MP dye -52*.
Screening CC(Sc1ccc(Cl)cc1)C(=O)Nc1ccccc1-c1ccccc1 (stereo unspecified) returned PREPL inhibitor -6, AI-2 QS mod 16, CHT inh inactive, CHT PAM 7*, CHT act confirm 35* and HEK293 MP dye inactive.
`C[C@@]12C(=O)N(Cc3ccccc3)CC(=O)N1[C@H](/C=C/c1ccccc1)[C@@H]1C(=O)N(c3ccccc3)C(=O)[C@@H]12` gave PREPL inhibitor -4, AI-2 QS mod 15, CHT inh inactive, ALR H2O2 inh -15 and CHT PAM inactive.
For Cc1noc(C)c1S(=O)(=O)N(CC(=O)NCCc1ccccc1)c1ccc(C(C)C)cc1 the results were PREPL inhibitor -11, AI-2 QS mod 12, CHT inh inactive, ALR H2O2 inh -13 and CHT PAM inactive.
`CCCCCOc1ccc(Br)cc1/C(C)=N/NC1=NCCN1` gave PREPL inhibitor 6, AI-2 QS mod -2, CHT inh inactive, ALR H2O2 inh -3, CHT PAM 8.7*, CHT act confirm 55* and HEK293 MP dye inactive.
For O=[N+]([O-])c1ccc2nc(-c3cccnc3)[nH]c2c1 the results were PREPL inhibitor 13, AI-2 QS mod 13, CHT inh inactive, ALR H2O2 inh -2, CHT PAM inactive, CHT act confirm 52* and HEK293 MP dye -54*.
`CCC(CC)=N/N=C/c1c(O)n(CC)c2cc(C3=NNC(=O)CC3)ccc12` gave PREPL inhibitor 4, AI-2 QS mod 39, CHT inh inactive, ALR H2O2 inh 65 and CHT PAM inactive.
O=C(CN(C(=O)c1ccccc1Cl)N1C(=O)C2C3C=CC(C3)C2C1=O)c1cccs1 (stereo unspecified) was read as PREPL inhibitor -2, AI-2 QS mod -8, CHT inh inactive, ALR H2O2 inh 4 and CHT PAM inactive.
Cc1nc2ccccc2c2oc(C(=O)N3CCN(C4CCCCC4)CC3)cc12 was read as PREPL inhibitor -1, AI-2 QS mod 14, CHT inh inactive, ALR H2O2 inh -14 and CHT PAM inactive.
`Cc1c(C)c2ccc(OCC(=O)N3CC[C@@]4(O)CCCC[C@H]4C3)c(C)c2oc1=O` gave PREPL inhibitor 11, AI-2 QS mod 34, CHT inh inactive and CHT PAM inactive.
For O=C(CC1SC(=O)N(c2ccccc2)C1=O)Nc1cccc2ccccc12 (stereo unspecified) the results were PREPL inhibitor -3, AI-2 QS mod 17, CHT inh inactive, ALR H2O2 inh 3 and CHT PAM inactive.
Screening COc1cc2c(cc1NC(=O)COCC(=O)O)oc1ccccc12 returned AI-2 QS mod 22, CHT inh inactive, ALR H2O2 inh -4, CHT PAM inactive, CHT act confirm 46* and HEK293 MP dye -45*.
Screening COc1ccc(-n2c(C)c(C)c3c(NCCN(C)C)ncnc32)cc1 returned PREPL inhibitor 0, AI-2 QS mod 13, CHT inh inactive, ALR H2O2 inh -14, CHT PAM 7*, CHT act confirm 45* and HEK293 MP dye -33*.
`Cc1cc(C)c(/C=N/NC(N)=O)c(C)c1/C=N/NC(N)=O` gave PREPL inhibitor -5, AI-2 QS mod 6, CHT inh inactive, ALR H2O2 inh -16, CHT PAM 6.4*, CHT act confirm 47* and HEK293 MP dye -62*.
For Nc1cnnc(N/N=C\c2ccccc2)c1Cl the results were PREPL inhibitor 0, AI-2 QS mod -6, CHT inh inactive, ALR H2O2 inh 15, CHT PAM 6.4*, CHT act confirm 57* and HEK293 MP dye -54*.
`COC(=O)c1ccc(-c2nc(O)c3cnccn23)cc1` gave PREPL inhibitor 4, AI-2 QS mod 27, CHT inh inactive, ALR H2O2 inh 2, CHT PAM inactive, CHT act confirm 23* and HEK293 MP dye -37*.
`COc1ccc2nc(N3CCOCC3)cc(C)c2c1` gave PREPL inhibitor 0, AI-2 QS mod 9, CHT inh inactive, ALR H2O2 inh 40, CHT PAM 8.4*, CHT act confirm 58* and HEK293 MP dye -57*.

From PubChem BioAssay
